{"source": "PubChem BioAssay (NCATS)", "note": "Several values for one entry are separate records, joined by “and”; a condition that tells them apart may be missing. Identical values can stand only once. Inconclusive results are not listed. Activity calls are given as the source filed them. Calls come from the whole dose curve; as a rule, active = well fitted cell-killing curve with a large enough effect; inconclusive = small, poorly fitted or top-dose-only effect, or effect the other way; inactive = flat fitted curve, though single readings scatter. % is set by controls: 0 for no effect and ±100 for the full control effect; potency is the fitted concentration of half-maximal effect."}
{"tested_on": "CAOV3", "experiment": "Primary qHTS to identify gynecologic anti-cancer compounds using libraries of approved drugs and bioactive compounds (AID 1345084); note: nearly all actives have a fitted effect of over 55% in size", "settings": "Gynecologic cancer cell panel viability, ATPlite luminescence, 48 h; series mostly up to 57.5 µM; activity change, negative = cytotoxicity: at the top concentration", "from_the_text": "National Center for Advancing Translational Sciences [NCATS] Assay Overview: Chemotherapeutic drug responses vary from cancer to cancer and from patient to patient. These variations could be caused by a number of factors including patient genomic background, tumor mutations, tumor heterogeneity, and aspects of drug treatment. Chemotherapeutic drug resistance is also a common issue and can lead to ineffective treatment and patient death. Here we have profiled the cell killing effects of thousands of compounds to characterize the responses in three gynecological cancers, identify cancer-selective compounds, and understand the diversity of responses to these compounds from pan-cancer suppressors to single cell line selective compounds. In this assay, we screened a 7,914 compound drug library that included approved drug and bioactive compounds in six ovarian, three cervical, and […] placental cancer cell lines using the ATPlite assay for cell viability. […] The cervical cancer cell lines included HeLa, Ca Ski, and C-33 A. The placental cancer cell lines included JEG-3. HEK 293T cells were used as the control cell line to determine the selectivity index. ATPlite is a luminescence based assay reliant on the conversion of a luciferase substrate to light in the presence of ATP. As a cytotoxic compound will suppress growth and decrease the number of cells, the concentration of ATP will decrease, and less light signal will be detected in the well.\nAssay Protocol Summary: 1,000 cells in 4 uL of media were dispensed into white, solid bottom 1536-well plates using a Multidrop Combi (Thermo Scientific). The Assay plates were incubated for 16 hours at 37 C with 5% CO2 in assay plates, followed by the addition of 23 nL of DMSO or drug dissolved in DMSO. Each compound was assayed in five concentrations (0.092, 0.46, 2.3, 11.5, and 57.5 uM), using the automated Wako 1536 Pin Tool workstation and incubated at 37 C with 5% CO2 48 hours. 4 uL of ATPlite, the ATP monitoring reagent, was then added to the each well of the assay plates using the Multidrop Combi reagent dispenser followed by incubation for 15 minutes at room temperature. The resulting luminescence was measured using the ViewLux plate reader."}
{"smiles": "C[C@@H]1CN(Cc2ccc(F)cc2)[C@@H](C)CN1C(=O)c1cc2c(C(=O)C(=O)N(C)C)cn(C)c2cc1Cl", "activity change, negative = cytotoxicity": "3.08% (inactive)"}
{"smiles": "Cc1ccccc1C(OCCN(C)C)c1ccccc1", "note": "(stereo not given)", "activity change, negative = cytotoxicity": "-23.4% (inactive)"}
{"smiles": "O=NN(CCCl)C(=O)NCCCl", "activity change, negative = cytotoxicity": "-9.14% (inactive)"}
{"smiles": "CCCS(=O)(=O)Nc1ccc(F)c(C(=O)c2c[nH]c3ncc(-c4ccc(Cl)cc4)cc23)c1F", "activity change, negative = cytotoxicity": "9.17% (inactive)"}
{"smiles": "CCc1cc(Nc2nccc(-c3c(-c4ccc(OC)c(C(=O)Nc5c(F)cccc5F)c4)nc4ccccn34)n2)c(OC)cc1N1CCC(N2CCN(S(C)(=O)=O)CC2)CC1", "activity change, negative = cytotoxicity": "1.71% (inactive)"}
{"smiles": "CNC(=O)c1ccccc1Sc1ccc2c(/C=C/c3ccccn3)n[nH]c2c1", "Potency": "10 µM (active) and 8.91 µM (active)"}
{"smiles": "CC(C)OC(=O)C1=CN(C(=O)c2ccc(F)c(F)c2)CC(C)(C)c2c1[nH]c1ccccc21", "activity change, negative = cytotoxicity": "-5.38% (inactive)"}
{"smiles": "N#CC[C@H](C1CCCC1)n1cc(-c2ncnc3[nH]ccc23)cn1", "activity change, negative = cytotoxicity": "1.02% (inactive)"}
{"smiles": "CCN(CC)CCCC(C)Nc1ccnc2cc(Cl)ccc12", "note": "(stereo not given)", "activity change, negative = cytotoxicity": "-18.6% [at 11.6 µM] (inactive)"}
{"smiles": "CCOC(=O)C1=C[C@]2(CC)CCCN3CCc4c(n1c1ccccc41)[C@@H]32", "activity change, negative = cytotoxicity": "-5.46% (inactive)"}
{"smiles": "OCCn1cc(-c2cnc3nnn(Cc4ccc5ncccc5c4)c3n2)cn1", "activity change, negative = cytotoxicity": "-7.87% (inactive)"}
{"smiles": "CCc1cncnc1N1CCN(Cc2nc3ccc(C(F)(F)F)cc3[nH]2)CC1", "activity change, negative = cytotoxicity": "-0.407% (inactive)"}
{"smiles": "Cc1n[nH]c(C)c1Cc1sc2c(c1C(=O)N1C[C@H](O)CO1)c(=O)n(C)c(=O)n2CC(C)C", "activity change, negative = cytotoxicity": "-4.1% (inactive)"}
{"smiles": "CC[C@@H](C)[C@H](NC(=O)[C@H](CC1CCCCC1)NC(=O)c1ccno1)C(=O)N1CCC2(CCc3ccccc32)CC1", "activity change, negative = cytotoxicity": "-4.04% (inactive)"}
{"smiles": "NCCc1ccc(O)c(O)c1", "activity change, negative = cytotoxicity": "-1.92% (inactive)"}
{"smiles": "C[C@H](NC(=O)Cc1cc(F)cc(F)c1)C(=O)N[C@@H]1C(=O)N(C)c2ccccc2-c2ccccc21", "activity change, negative = cytotoxicity": "0.369% (inactive)"}
{"smiles": "NCCCC(N)(C(=O)O)C(F)F", "note": "(stereo not given)", "activity change, negative = cytotoxicity": "9.83% (inactive)"}
{"smiles": "COc1cc(Oc2ccnc3cc(OC)c(OC)cc23)ccc1NC(=O)NC(C)c1nccs1", "note": "(stereo not given)", "activity change, negative = cytotoxicity": "-11.1% (inactive)"}
{"smiles": "Cc1ccnc(NS(=O)(=O)c2ccc(NC(=O)Nc3ccc(S(=O)(=O)Nc4nccc(C)n4)cc3)cc2)n1", "activity change, negative = cytotoxicity": "12.8% (inactive)"}
{"smiles": "C1COC(NC(C2CC2)C2CC2)=N1", "activity change, negative = cytotoxicity": "-12.5% (inactive)"}
{"smiles": "Cc1[nH]c(=O)c(C#N)cc1-c1ccncc1", "Potency": "inactive"}
{"smiles": "NC(N)=NC(=O)c1nc(Cl)c(N)nc1N", "activity change, negative = cytotoxicity": "-24.8% (inactive)"}
{"smiles": "O=C(Nc1cccnc1)N1CCC(Cc2cccc(Oc3ccc(C(F)(F)F)cn3)c2)CC1", "activity change, negative = cytotoxicity": "-4.95% (inactive)"}
{"smiles": "Cn1cnc([N+](=O)[O-])c1Sc1ncnc2nc[nH]c12", "Potency": "inactive"}
{"smiles": "CCCCNc1cc(C(=O)O)cc(S(N)(=O)=O)c1Oc1ccccc1", "activity change, negative = cytotoxicity": "0.841% (inactive)"}
{"smiles": "CNC[C@H](O)c1cccc(O)c1", "activity change, negative = cytotoxicity": "13.4% (inactive)"}
{"smiles": "CN(C)c1ccc(C2Nc3ccc4ccccc4c3C3=C2C(=O)CC(C)(C)C3)cc1Br", "note": "(stereo not given)", "activity change, negative = cytotoxicity": "3.16% (inactive)"}
{"smiles": "CCn1cc(C(=O)O)c(=O)c2cc(F)c(N3CCNC(C)C3)c(F)c21", "note": "(stereo not given)", "activity change, negative = cytotoxicity": "15.7% (inactive)"}
{"smiles": "CC[C@H](Nc1ncnc2nc[nH]c12)c1nc2cccc(F)c2c(=O)n1-c1ccccc1", "activity change, negative = cytotoxicity": "-6.79% [at 11.6 µM] (inactive)"}
{"smiles": "COc1cc(Nc2ncc3c(n2)-c2ccc(Cl)cc2C(c2c(F)cccc2OC)=NC3)ccc1C(=O)O", "Potency": "31.6 µM (active)"}
{"smiles": "COc1nc(-c2ccc3c(c2)OCO3)n(-c2ccc(NC(=O)CSc3ccccc3)cc2)n1", "activity change, negative = cytotoxicity": "5.3% (inactive)"}
{"smiles": "Nc1ccc(S(=O)(=O)Nc2ccnn2-c2ccccc2)cc1", "activity change, negative = cytotoxicity": "-25.5% [at 25.3 µM] (inactive)"}
{"smiles": "CC(C)(N)C(=O)N[C@H](COCc1ccccc1)C(=O)N1CCC2(CC1)CN(S(C)(=O)=O)c1ccccc12", "activity change, negative = cytotoxicity": "-0.828% (inactive)"}
{"smiles": "CCCc1nn(C)c2c(=O)[nH]c(-c3cc(S(=O)(=O)N4CCN(C)CC4)ccc3OCC)nc12", "Potency": "inactive"}
{"smiles": "Cc1cc(SCc2sc(-c3ccc(C(F)(F)F)cc3)nc2C)ccc1OCC(=O)O", "activity change, negative = cytotoxicity": "0% (inactive)"}
{"smiles": "CC1(C)Cc2c(-c3ccccc3)c(-c3ccc(Cl)cc3)c(CC(=O)O)n2C1", "activity change, negative = cytotoxicity": "-13.6% (inactive)"}
{"smiles": "CC(C[N+](C)(C)C)OC(N)=O", "note": "(stereo not given)", "activity change, negative = cytotoxicity": "1.37% (inactive)"}
{"smiles": "CS(=O)(=O)c1cccc(CNc2nc(Nc3ccc4c(c3)CCC(=O)N4)ncc2C(F)(F)F)c1", "activity change, negative = cytotoxicity": "-22.7% (inactive)"}
{"smiles": "NC(=O)c1cnccn1", "activity change, negative = cytotoxicity": "5.62% (inactive)"}
{"smiles": "CC(c1cc2ccccc2s1)N(O)C(N)=O", "note": "(stereo not given)", "activity change, negative = cytotoxicity": "-5.28% (inactive)"}
